Data taken from PubChem BioAssay (EPA / NIEHS).
The source made the active and inactive calls. Rule for the calls: active = hit-call score of the fitted dose curve at least 0.9, where 1 is the maximum; inactive = score below 0.9.

Each compound was assayed on Heat shock 70 kDa protein 1 (HSPA1A), gene 3303 (assay: LTEA_HepaRG_HSPA1A: Life Technologies and Expression Analysis (LTEA) Assay for Heat shock 70 kDa protein 1 (HSPA1A) using HepaRG (AID 2283502)). Conditions: mRNA level, 48 h; actives raise or lower the signal.
Experimental: LTEA_HepaRG is a cell based, multiplexed-readout assay that uses HepaRG, a human liver cell line, with measurements taken at 48 hours after chemical dosing on a 96-well plate.LTEA_HepaRG_HSPA1A is one of 102 assay component(s) measured in the LTEA HepaRG cell culture assay. It is a marker of Oxidative Stress.Data from the assay component LTEA_HepaRG_HSPA1A was analyzed into 1 endpoint. This assay endpoint, LTEA_HepaRG_HSPA1A, was analyzed with bidirectional fitting relative to DMSO as the negative control and baseline of activity. Using a type of inducible reporter, measures of mRNA induction for gain or loss-of-signal activity can be used to understand regulation of transcription factor activity. To generalize the intended target to other relatable targets, this assay endpoint is annotated to the dna binding intended target family, where the subfamily is heat shock protein.
A total of 1060 chemcials from the ToxCast library were tested in eight-point concentration-response experiments. Cell culture and cytotoxicity assays were conducted at Thermo Fisher Scientific's Custom Services facility (Madison, WI). A single lot of human HepaRG cells (Thermo Fisher Scientific, Frederick, MD) was used for the cell culture experiments. 96-well format collagen type I coated plates of human HepaRG cells were prepared using established methods. Briefly, cryopreserved HepaRG cells were thawed, plated at a density of approximately 100,000 cells/well in HepaRG Thaw, Plate, and General Purpose media (HPRG770, Thermo Fisher Scientific), and incubated for 48 hours. 0.5% DMSO was selected as vehicle control to balance the requisite need of DMSO in HepaRG cultures to maintain differentiation (for example, baseline metabolism, proportions of hepatocytes vs. cholangiocytes), while enabling further hepatic receptor pathway activation (for example, PXR and CAR) in response to chemical exposure. 48 hours after plating, the culture medium was replaced with HepaRG Serum-Free Incudtion Media. Cells were exposed to each test chemical in duplicate and maintained in CO2 incubators for another 48 hours. Chemical plates were thawed to room temperature and 200x concentrations of treatment groups were prepared. 8-point conentration-reponse curves were made with the highest exposure at 100 uM, followed by half-log dilutions, all in 0.5% DMSO. Each test plate contained variouse controls, induction positive controls (1mM phenobarbital), cytotoxicity positive controls ([…] aflatoxin B1), vehicle controls (0.5% DMSO), and total lysis controls (0.5% DMSO). Cell morphology images were taken using an Essen IncuCyte FLR automated microscope, with six 96-well plates imaged in about 24 minutes. Images were captured and exported and JPEG files. Spent culture media was transfered to black-well plates for the LDH assay, and remaining media was sorted at -80 C for later use. Cells were treated with RLT buffer and frozen until shipped for gene expression analysis. Total RNA was isolated from the cell suspension in 75 uL of Buffer RLT (Qiagen, Germantown, MD 20874) by Quintiles/Expression Analysis (Durham, NC) using a custom isolation procedure. Total RNA from each plate well was transferred to a preamplification plate. Fluidigm's 96.96 Dynamic ArrayTM (Fluidigm, Amsterdam, the Netherlands) technology was used for gene expression analyses by quantitative reverse transcription polymerase chain reaction (qRT-PCR, performed by Quintiles/Expression Analysis, Durham, NC)89. Standard TaqManTM Assays (Applied Biosystems/ThermoFisher Scientific, Foster City, CA) were used to assess the expression of 93 genes selected based on their selectivity and sensitivity to important hepatic receptors known to be modulated by environmental chemicals; importance in human hepatocyte functionality; and hepatotoxicity. […]

Row | SMILES | AC50 | outcome
1 | Cc1cc(N=Nc2ccccc2C)ccc1N | 3.55 µM (active) | –
2 | CCC[CH2][Sn]([Cl])([CH2]CCC)[CH2]CCC | 2.27 µM (active) | –
3 | CC(C)(C)OOC(=O)c1ccccc1 | – | inactive
4 | CCOC(=O)[C@]1(c2ccccc2)Oc2ccccc2[C@@H]1N | – | inactive
5 | CNC(=O)Oc1cccc2c1OC(C)(C)C2 | – | inactive
6 | CCCCCCCCOC(=O)c1ccc(C(=O)OCCCCCCCC)c(C(=O)OCCCCCCCC)c1 | – | inactive
7 | CCC(C)c1ccc(O)cc1 (stereo not given) | – | inactive
8 | COC(=O)Nc1nc2ccccc2[nH]1 | – | inactive
9 | CC(C)COC(=O)c1ccccc1C(=O)OCC(C)C | – | inactive
10 | CC(C)(C)OOC(C)(C)CCC(C)(C)OOC(C)(C)C | – | inactive
11 | CN(C)c1ccc(C(=O)c2ccc(N(C)C)cc2)cc1 | – | inactive
12 | CC(C)(C)C(O)(CCc1ccc(Cl)cc1)Cn1cncn1 (stereo not given) | – | inactive
13 | c1ccc(C2CO2)cc1 (stereo not given) | – | inactive
14 | CCCCOC(=O)c1ccccc1C(=O)OCc1ccccc1 | – | inactive
15 | C[C@]12C=CC3=C4CCC(=O)C=C4CC[C@H]3[C@@H]1CC[C@@H]2O | – | inactive
16 | c1ccc(N=Nc2ccccc2)cc1 | – | inactive
17 | Clc1ccccc1Cl | – | inactive
18 | C[N+](C)(C)CC1CO1 (stereo not given) | – | inactive
19 | c1ccc2c(c1)oc1ccccc12 | – | inactive
20 | Oc1ccccc1Cl | – | inactive

Row | SMILES | AC50 | outcome
21 | [Cl-].[Cl-].[Hg+2] | – | inactive
22 | [O-][Cl+]O | – | inactive
23 | CCN(CC)CCO | – | inactive
24 | C1=Cc2cccc3cccc1c23 | – | inactive
25 | O=[N+]([O-])c1ccc(Oc2ccc(Cl)cc2Cl)cc1 | – | inactive
26 | O=Cc1ccco1 | – | inactive
27 | Nc1ccc([N+](=O)[O-])cc1 | – | inactive
28 | ClC1=C(Cl)C2(Cl)C3C(Cl)C=CC3C1(Cl)C2(Cl)Cl (stereo not given) | 24 µM (active) | –
29 | COP(=S)(OC)SCN1C(=O)c2ccccc2C1=O | – | inactive
30 | Oc1ccc2ccc3cccc4ccc1c2c34 | – | inactive
31 | CCOc1cccc(C2(N3CCN(c4ccccc4)CC3)CCC(C)CC2)c1 (stereo not given) | – | inactive
32 | C=CCc1ccc2c(c1)OCO2 | – | inactive
33 | OCCCl | – | inactive
34 | Cc1ccc(N)cc1 | – | inactive
35 | OCCCBr | – | inactive
36 | ClC1=C(Cl)[C@]2(Cl)[C@H]3[C@H]([C@@H]4C=C[C@H]3C4)[C@@]1(Cl)C2(Cl)Cl | – | inactive
37 | CC(C)N(Cc1ccccc1)C(=O)C(C)(C)C | – | inactive
38 | O=C(O)C1C2CCC(O2)C1C(=O)O (stereo not given) | – | inactive
39 | CC(C)(OOC(C)(C)c1ccccc1)c1ccccc1 | – | inactive
40 | Nc1ccc(Cc2ccc(N)cc2)cc1 | – | inactive
